# Measured values reported in PubChem BioAssay AID504467 (National Center for Advancing Translational Sciences (NCATS), 2011).
# Among all 330,000 compounds or so, about 7,700 (2.3%) were called active. Another 26% or so got no clear call; they are omitted. Calls follow the shape of the dose curve; as a rule, active = well fitted inhibition curve with a large enough effect; inconclusive = small, poorly fitted or top-dose-only effect, or effect the other way; inactive = flat fitted curve, though single readings scatter. Shown is part of a subset that was picked to be rich in actives.
# Assay: qHTS screen for small molecules that inhibit ELG1-dependent DNA repair in human embryonic kidney (HEK293T) cells expressing luciferase-tagged ELG1; also: nearly all actives have a fitted effect of over 55% in size
# Conditions: HEK293T ELG1-luciferase reporter, luminescence, 16 h, DNA damage induced by 5-fluorouridine; series mostly up to 46.1 µM; activity change, negative = inhibition: at the top concentration
# Method in brief: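 5-Fluorouridine DNA damage + compound/DMSO, 2,000 cells/well, 16 h, 37 °C/5% CO2. ONE-Glo, 30 min RT, luminescence. Readout = decrease in reporter signal.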
# % is scaled to controls: 0 for no effect and ±100 for the full control effect; potency is read from the fitted curve at half-maximal effect.
SMILES,"activity change, negative = inhibition",Potency
O=C(Nc1ccc(F)cc1)C1CCCN(S(=O)(=O)c2ccc(-n3cnnn3)cc2)C1 (stereo not drawn),-0.956% (inactive),
C=CCCC(=O)Nc1nc(C)c(-c2csc(Nc3ccc(Cl)cc3)n2)s1,,18.4 µM (active)
O=C(CSc1ccccc1)Nc1cccc(S(=O)(=O)N2CCCCC2)c1,1.06% (inactive),
CSc1ncccc1C(=O)Nc1ccc(C)cn1,12.8% (inactive),
COc1ccc(C)cc1Nc1nc(-c2c(C)[nH]c3ccccc23)cs1,-10.1% (inactive),
CCOc1ccc(NC(=O)C2CCN(C(=O)N3CCOc4ccccc43)CC2)cc1,-3.39% (inactive),
CCN(Cc1ccccc1)C(=O)Cc1ccc(OC)c(S(=O)(=O)N2CCOCC2)c1,-2.15% (inactive),
CCCOC(=O)c1[nH]c2c(c1C)C(=O)CC(c1cc(OC)c(OC)c(OC)c1)C2 (stereo not drawn),,5.17 µM (active)
O=S(=O)(c1cccs1)N1CCN(Cc2ccccc2)CC1,-2.29% (inactive),
C=CCC[C@H](Cc1ccc(F)cc1)C(=O)OC[C@@H](NC(=O)[C@@H](CC=C)CC(=O)N[C@H](CO)Cc1ccccc1)C(C)(C)C,0% (inactive),
COc1ccc(N(CC(=O)NCc2ccc(F)cc2)C(=O)CCC(=O)Nc2nccs2)cc1,0.798% (inactive),
COc1ccc(S(=O)(=O)N2CCCCC2)cc1NC(=O)COc1ccccc1,-17.4% (inactive),
CCC1(c2ccccc2)NC(=O)N(CC(=O)Nc2ccccc2C(=O)NC2CCCC2)C1=O (stereo not drawn),4.06% (inactive),
COc1ccc(Nc2ncnc3sc(-c4ccccc4)cc23)c(OC)c1,-10.3% (inactive),
Cc1ccc(NC(=O)N2CCC(c3nc4c(nnn4Cc4c(F)cccc4Cl)c(=O)[nH]3)CC2)cc1,,18.4 µM (active)
CCc1nc(SCC(=O)Nc2ccccc2OC)n[nH]1,0.976% (inactive),
COc1ccc(NC(=O)C2CCN(S(=O)(=O)c3ccc4[nH]c(=O)oc4c3)CC2)c(OC)c1,12.8% (inactive),
CCOc1ccc(CN2CCN(Cc3c[nH]c4ccccc34)CC2)cc1,,13 µM (active)
O=C(N/N=C/c1ccc(O)c2ccccc12)c1cccnc1,-3.64% (inactive),
Cc1c(C(=O)NCCN(C)C)oc2ccc(S(=O)(=O)N3CCCC3)cc12,13.6% (inactive),
CC(=O)Nc1ccc(S(=O)(=O)Nc2nc(-c3ccc(C(C)(C)C)cc3)cs2)cc1,14% (inactive),
COc1cc2ccccc2cc1C(=O)N(CCN(C)C)c1nc2c(F)cccc2s1,-23.6% (inactive),
CN(C)S(=O)(=O)c1ccc(N2CCCC2)c(C(=O)Nc2ccc(Br)cc2F)c1,-7.6% (inactive),
O=C(Nc1ccc(S(=O)(=O)Nc2ncccn2)cc1)C12CC3CC(CC(C3)C1)C2,12.4% (inactive),
COc1ccc(-c2cc(C(=O)n3cnc4ccccc43)c3ccccc3n2)cc1,22% (inactive),

SMILES,"activity change, negative = inhibition",Potency
Cc1cc(NC(=O)CSc2nnc(-c3ccco3)n2N)no1,14.5% (inactive),
CC1CC(C)CN(CCOc2cccc3ccccc23)C1 (stereo not drawn),2.83% (inactive),
CC(C)C[C@H]1CN=C(Nc2ccccc2)N1CC1CCCCC1,-13.2% (inactive),
CN(C)c1ccc(C2N(C)C(=O)c3ccccc3N2C)cc1 (stereo not drawn),1.38% (inactive),
CCCN(CCC)CCCNC(=O)CNC(=O)c1nn(-c2ccc(OC)cc2)c(=O)c2ccccc12,-0.0392% (inactive),
COc1ccc(C(=O)Nc2ccc(S(=O)(=O)Nc3onc(C)c3C)cc2)cc1OC,4.09% (inactive),
CN(CC(=O)Nc1ccc(F)c(F)c1F)C(=O)Cn1cnc2c1c(=O)n(C)c(=O)n2C,13% (inactive),
Cc1nc(Cl)c2oc3ccccc3c2n1,2.76% (inactive),
Cc1cnc(C(=O)N2CCCC(N3CCN(c4ccccc4F)CC3)C2)cn1 (stereo not drawn),0.472% (inactive),
CC(C)Cn1c(N)c(C(=O)NCc2cccs2)c2nc3ccccc3nc21,,9.2 µM (active)
COc1cccc(/C=N/Nc2ncc(C(F)(F)F)cc2Cl)c1O,15.3% (inactive),
COc1ccc(NC(=O)C2CCCN(S(=O)(=O)c3cccc4cccnc34)C2)cc1OC (stereo not drawn),,20.6 µM (active)
COc1ccc(S(=O)(=O)N2CN(CCc3ccc(OC)c(OC)c3)c3nc4ccccc4nc32)cc1,-17.5% (inactive),
O=C(Nc1nnc(C2=COCCO2)o1)c1ccc([N+](=O)[O-])s1,-9.08% (inactive),
NC(=O)c1cc(S(=O)(=O)NCCCc2ccco2)cs1,0.127% (inactive),
COc1ccc(NC(C)=O)cc1NC(=O)CN1CCN(c2ccccn2)CC1,9.16% (inactive),
CC(C)[C@H](NC(=O)N1c2ccccc2NC(=O)[C@@H]1C(C)C)C(=O)N[C@H](C(=O)O)c1ccccc1,22.4% (inactive),
Cc1cccc(-c2nc3ccccc3c(=O)n2NC(=O)Cc2ccc(Cl)cc2)c1,16.5% (inactive),
O=c1c2[nH]c3ccc(Cl)cc3c2ncn1Cc1ccccn1,3.64% (inactive),
CC(C)(C)c1ccc(C(=O)NCCC(=O)NCc2ccco2)cc1,,5.8 µM (active)
Cn1cncc1C#Cc1c(-c2ccsc2)sc2ccccc12,0% (inactive),
N#C/C(=C(/O)COc1cccc2ccccc12)c1nc2ccccc2[nH]1,10.5% (inactive),
O=C(Nc1ccccc1Cl)/C(Cl)=C(\Cl)S(=O)c1ccccc1 (stereo not drawn),,9.2 µM (active)
COc1cc(/C=N/NC(=O)c2cccnc2)ccc1OC(=O)c1cccc(Br)c1,0.26% (inactive),
c1ccc2c(CSCc3nc4ccccc4[nH]3)cccc2c1,2.77% (inactive),

SMILES,"activity change, negative = inhibition",Potency
CC(C)n1cnc2c(NCc3ccccc3)cc(N[C@@H](CO)Cc3ccccc3)cc21,,16.4 µM (active)
COc1ccc(CC(NC(C)=O)C(=O)NC2CCN(C(=O)c3ccc(OC)c(OC)c3)CC2)cc1OC (stereo not drawn),2.36% (inactive),
COC(=O)c1ccc(CNC(=O)c2ccc(S(=O)(=O)N3CCCCCC3)cc2)cc1,-24.3% (inactive),
Fc1ccccc1/C=C1\CCCC2=C1Nc1ncnn1C2c1ccccc1F (stereo not drawn),,18.4 µM (active)
O=C(c1ccc(Cl)c([N+](=O)[O-])c1)N1CCN(c2ccccc2)CC1,-21.3% (inactive),
CCN(CC(=O)Nc1ccccc1C(=O)NC1CC1)Cc1cccs1,27.6% (inactive),
CCOC(=O)N1CCN(C(=O)c2cc3c(-c4ccc(Cl)cc4)nn(C)c3s2)CC1,-25.1% (inactive),
Cc1ccc(NC(=O)CCCNC(=O)c2ccc(Cl)cc2)cc1S(=O)(=O)N1CCOCC1,-8.87% (inactive),
CN1CCN(c2nc(Nc3ccc(O)cc3)nc3ccccc23)CC1,17.4% (inactive),
CCOCc1c(C(=O)N2CCN(Cc3ccc(Br)s3)CC2)oc2ccccc12,-5.2% (inactive),
Cc1cccc(C(=O)NCCCN2CCCC2=O)c1,0% (inactive),
CN(C)C(=O)CCc1ccc2c3c([nH]c2c1)[C@]1(CCc2ccccc2)[C@@H](C(=O)N2CCCCC2)C[C@H](CC(=O)NCCC2=CCCCC2)C(=O)N1CC3,-29.9% (inactive),
COc1ccc2c(CN3CCN(S(=O)(=O)c4cccs4)CC3)cc(=O)oc2c1,,23.1 µM (active)
Cc1cccc2cc(CN(Cc3cccs3)C(=S)NCc3ccco3)c(=O)[nH]c12,,20.6 µM (active)
CCC(=O)Nc1ccccc1N1CCN(S(C)(=O)=O)CC1,8.38% (inactive),
COC(=O)C(C)Oc1ccc2c(c1)O/C(=C\c1cccc(Br)c1)C2=O (stereo not drawn),-0.608% (inactive),
O=C(CSc1nc2ccccc2c(=O)n1-c1ccc(F)cc1)NC1CC1,21.9% (inactive),
Cc1c(Cl)c([N+](=O)[O-])nn1Cc1ccc(C(=O)N/N=C\c2cc(Cl)ccc2O)o1,,5.17 µM (active)
CC(/C=C/c1ccco1)=N/NC(=O)C1COc2ccccc2O1 (stereo not drawn),-4.86% (inactive),
CC1CN(S(=O)(=O)c2ccc(C(=O)Nc3sccc3C(N)=O)cc2)CC(C)O1 (stereo not drawn),,18.4 µM (active)
CN(C)/N=C/c1cc(Cl)cc([N+](=O)[O-])c1O,6.41% (inactive),
CC1CC(C)CN(C(=O)COC(=O)c2ccc3ncsc3c2)C1 (stereo not drawn),22.9% (inactive),
CCOc1ccccc1NC(=S)NC(=O)CCc1ccccc1,-23.7% (inactive),
O=C(CCNC(=O)c1ccccc1Cl)NCc1ccco1,4.02% (inactive),
COc1ccc(S(=O)(=O)N2CCN(C)CC2)c(C)c1,5.66% (inactive),

SMILES,"activity change, negative = inhibition",Potency
CCOc1ccc(CCNC(=O)COC(=O)c2ccc(F)c(S(=O)(=O)N3CCOCC3)c2)cc1OCC,5.86% (inactive),
O=C(Nc1nc2ccc([N+](=O)[O-])cc2s1)c1ccc(S(=O)(=O)N2CCCc3ccccc32)cc1,,2.31 µM (active)
CN(CC1CCCO1)S(=O)(=O)c1ccc(C(=O)Nc2ccc(F)cc2)cc1 (stereo not drawn),,4.11 µM (active)
Cc1noc(C)c1S(=O)(=O)N(C)C[C@H]1Oc2ccc(NC(=O)C3CCCCC3)cc2C(=O)N([C@H](C)CO)C[C@@H]1C,-22.7% (inactive),
CCOC(=O)C1=C(C)Nc2nc3ccccc3n2C1c1cccs1 (stereo not drawn),-0.153% (inactive),
COc1ccc(S(=O)(=O)N2CCCCC2)cc1Br,13.4% (inactive),
COc1cc(-c2n[nH]c(=S)n2Cc2ccccc2)cc(OC)c1OC,-2.15% (inactive),
CCNS(=O)(=O)c1ccc(CCC(=O)N2CCN(c3ccc(OC)cc3)CC2)cc1,-9.27% (inactive),
Cc1ccc(Cn2cc(C(=O)NN)c(=O)c3ccc(F)cc32)cc1,-19.1% (inactive),
Cc1ccccc1NC(=O)CSC1=NCCN1,-0.143% (inactive),
COc1ccc(NC(=O)C2CCC(CNc3c(N4CCCCC4)c(=O)c3=O)CC2)c(OC)c1 (stereo not drawn),,7.3 µM (active)
O=C(c1cc2ccccc2o1)N1CCN(Cc2ccccc2)CC1,10.9% (inactive),
CCCCOc1ccc(C(=O)NN2CCN(C)CC2)cc1,17.4% (inactive),
COc1ccc(NC(=O)Cn2ncn3c(cc4ccccc43)c2=O)c(OC)c1OC,-9.46% (inactive),
CCCn1c(SCC(=O)N2CCc3ccccc32)nnc1-c1ccncc1,-8.3% (inactive),
CN[C@H](C(=O)NC[C@H]1O[C@@H](n2cnc3c(N)ncnc32)[C@H](O)[C@@H]1O)[C@@H](C)OCc1ccccc1,23.4% (inactive),
NC(=O)c1cc(-c2cccnc2)nc2ccc(Br)cc12,-0.487% (inactive),
Cc1ccc(S(=O)(=O)Nc2nc3ccccc3s2)cc1[N+](=O)[O-],0.096% (inactive),
O=C(CCNC(=O)c1ccc(Br)cc1)NCC(c1ccco1)N1CCCCC1 (stereo not drawn),9.27% (inactive),
Cc1cc(C(=O)OCC(=O)N2c3ccccc3NC(=O)C2(C)C)c(C)n1-c1ccccc1,,29.1 µM (active)
CCCCC(=O)Nc1nnc(S(=O)(=O)N(C)Cc2ccco2)s1,3.15% (inactive),
CCS(=O)(=O)c1ccc2oc(SCC(=O)N3c4ccccc4CC3C)nc2c1 (stereo not drawn),,23.1 µM (active)
O=C(NN=Cc1ccc(N2CCOCC2)cc1)c1cc2ccccc2cc1O,0% (inactive),
